# Data taken from PubChem BioAssay AID652048 (National Center for Advancing Translational Sciences (NCATS), 2013).
# “And” between values parts separate entries of the source, which are not always exact repeats. Equal values may be shown once. In all, about 410,000 compounds went through this assay and about 2,400 (0.59%) were called active. The list comes from a sample in which actives are over-represented; it also holds similar structures and randomly drawn compounds. Values without a mark were called inactive. No stated cut-off is given here; in the data, active means max activation above about 30%; inactive means the rest.
# Target: D(3) dopamine receptor (Homo sapiens) (UniProt P35462)
# Sequence (P35462 whole entry, looked up): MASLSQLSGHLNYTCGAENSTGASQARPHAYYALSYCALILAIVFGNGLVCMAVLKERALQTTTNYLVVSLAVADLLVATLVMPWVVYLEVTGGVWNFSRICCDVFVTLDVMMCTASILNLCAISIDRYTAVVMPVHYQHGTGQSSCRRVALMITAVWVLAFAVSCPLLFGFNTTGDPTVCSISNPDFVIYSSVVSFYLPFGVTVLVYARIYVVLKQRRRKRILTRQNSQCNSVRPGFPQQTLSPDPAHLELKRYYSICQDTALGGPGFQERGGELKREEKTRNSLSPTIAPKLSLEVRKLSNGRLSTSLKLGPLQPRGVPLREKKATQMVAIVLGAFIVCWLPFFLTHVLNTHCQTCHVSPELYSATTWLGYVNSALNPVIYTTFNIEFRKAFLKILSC
# Assay: qHTS of D3 Dopamine Receptor Agonist: qHTS; further: 0% is about no effect
# Settings: D3R DiscoveRx beta-arrestin cells, luminescence, 90 min; stronger effect = higher value
# In short: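 Agonist-mode cell screen: cells plated at 1500/well and incubated overnight at 37 °C, then exposed to library compounds for 90 min at 37 °C. Detection reagent was added for 30–60 min at room temperature, and luminescence was read.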
row,SMILES,max activation
1,C=O,7.37%
2,CCC1CN(S(=O)(=O)c2cc(-c3cc(C)no3)ccc2C)c2cc(C)ccc2O1 (configuration not stated),-8.75%
3,COc1ccc(C(=O)Nc2cccc(C(=O)OCc3cc(=O)n4c5c(sc4n3)CCCC5)c2)cc1,-9.48%
4,Cc1c(OC(C)C(=O)NCC2CCC(C(=O)O)CC2)ccc2c1oc(=O)c1ccccc12 (configuration not stated),-0.808%
5,Cc1ccccc1C(=O)Nc1sc2c(c1C(=O)N1CCC(C)CC1)CCCC2,-2.21%
6,Nc1ccccc1SC(C[N+](=O)[O-])c1ccccc1 (configuration not stated),0.396%
7,CCOc1ccc(OCC)c(-c2c(=O)n(OCc3ccc(Cl)cc3)c3ccccc3[n+]2[O-])c1,39.5% (active)
8,CCOc1cccc2sc(N3CCN(C(=O)C4CC4)CC3)nc12,-4.91%
9,O=C(CSc1nc2ccccc2c(=O)[nH]1)Nc1nc(-c2ccc(Br)cc2)cs1,37.7% (active)
10,Brc1cccc(-c2nnn3c2nc(NC2CCCCC2)c2ccccc23)c1,-2.96%
11,Cc1cc2c(cc3c(SCc4nc(-c5ccccc5)oc4C)nnc(C)n32)o1,-6.34%
12,Cc1ccc(OC(=O)CSc2nnc(-c3cccs3)o2)cc1,7.3%
13,CNC(=O)c1[nH]cnc1C(=O)N[C@@H](CC(C)C)C(=O)OCc1ccccc1,15.1%
14,NC(=O)C1CCN(C(=O)COc2ccc3c4c(c(=O)oc3c2)CCC4)CC1,-9.64%
15,Cc1nc(SCCOc2ccc(Cl)cc2)[nH]c(=O)c1Cc1ccccc1,1.02%
16,CCN1CCN(CCCNC(=O)c2ccc3c(c2)sc2nc(-c4ccc(OC)cc4)cn23)CC1,-6.77%
17,COC(=O)c1cc(NC(=O)CC2C(=O)NCCN2C(=O)c2ccc(F)cc2)cc(C(=O)OC)c1 (configuration not stated),5.37%
18,CN(C)c1ccnc(Oc2ccc(F)cc2)c1C#N,2.14%
19,COc1ccc(C(=O)NC2CC2)cc1OC1CCN(C/C=C/c2ccccc2)CC1,-13.2%

row,SMILES,max activation
1,CNCC(O)c1ccc(O)c(O)c1 (configuration not stated),137% (active)
2,COc1cc2c(cc1OC)CC(=O)N(CCCN(C)C[C@H]1Cc3cc(OC)c(OC)cc31)CC2,-16.3%
3,Cc1cc(C)c(NC(=O)Cn2c(SCC(=O)NCc3ccccc3)nc3ccccc32)c(C)c1,-11.4%
4,Cc1ccc(NC(=O)CN(C)C(=O)Cn2nnc(-c3ccccc3)n2)cc1,5.42%
5,CC(=O)O[C@H]1CC[C@@]2(C)C(=CC[C@@H]3[C@@H]2CC[C@]2(C)C(c4cccnc4)=CC[C@@H]32)C1,6.91%
6,CC(CCc1ccc(O)cc1)NCc1ccc(Cl)cc1Cl (configuration not stated),91.1% (active)
7,Cc1ccc(NC(=O)[C@H](Cc2ccccc2)NC(=O)CC[C@H]2O[C@@H](n3ccc(=O)[nH]c3=O)[C@H](O)[C@@H]2O)cc1C,63.9% (active)
8,Oc1ccc(-c2nc3ccc(Cl)cn3c2Nc2ccc3c(c2)OCO3)cc1,6.89%
9,Cc1ccc(C)c(N2CCN(C(=O)CCc3nc(-c4cccc(C(F)(F)F)c4)no3)CC2)c1,11.8%
10,COc1ccc(-n2nnc(-c3nsc(NC(=O)c4ccc(C)c(C)c4)n3)c2C)cc1Cl,41.8% (active)
11,Cc1cccc(C)c1NC(=O)NC1=CCCN1C,0.916%
12,COc1ccccc1CNCc1ccc(C(=O)O)s1,6.32%
13,COc1ccc(-c2nc3cc(C)ccn3c2NC2CCCCC2)cc1SC1CCCCC1,18.2%
14,Cc1ccc(CCNC(=O)C2CCN(c3nnc(-n4cccc4CNc4ccc(C)cc4)s3)CC2)cc1,56.2% (active)
15,CCCCNc1c(-c2ccc(OC)c(Sc3ccc(OC)cc3)c2)nc2ccc(Cl)cn12,44.7% (active)
16,Cn1c(=O)c2c(nc(Br)n2CCSc2nc3ccccc3o2)n(C)c1=O,4.26%
17,CCOc1ccc(OCC)c(Nc2nc3ccccc3n3nnnc23)c1,5.21%
18,Cc1ccc(-n2nc(CO)c(C(=O)NCCc3ccccc3)n2)cc1,1.72%
19,CCCn1nc(C(=O)NNC(=O)CSCC(=O)Nc2cc(C)on2)c2ccccc2c1=O,-7.71%

row,SMILES,max activation
1,COc1cc(C(=O)N2CCOCC2)cc(OC)c1OC,4.3% and 9.01%
2,COC(=O)c1ccc(OC(=O)c2nn(C)cc2Cl)c(OC)c1,1.35%
3,Nc1nc(/C(=C/CC(=O)O)C(=O)N[C@@H]2C(=O)N3C(C(=O)O)=CCS[C@H]23)cs1,4.45%
4,Cc1c(OC(C)C(=O)N[C@@H](Cc2ccccc2)C(=O)O)ccc2c3c(c(=O)oc12)CCCC3 (some centres not stated),37.1% (active)
5,Cc1cc2nc(-c3ccc(NC(=O)c4cccnc4)cc3)oc2cc1C,32.8% (active)
6,CC(Oc1ccccc1)C(=O)N[C@@H]1C(=O)N2[C@@H]1SC(C)(C)[C@@H]2C(=O)O (some centres not stated),8.72%
7,Cc1ccccc1NC(=O)c1c(NC(=O)c2ccccc2F)sc2c1CCC(C)C2 (configuration not stated),4.23%
8,COc1ccc(C(=O)NC2CCCc3c2cnn3-c2cccc(C)c2C)c(OC)n1 (configuration not stated),48.2% (active)
9,N[C@H]1CN(c2c(F)cc3c(=O)c(C(=O)O)cn(C4C[C@H]4F)c3c2Cl)CC12CC2 (some centres not stated),-3.15%
10,Cc1ccccc1OCC(=O)Nc1c(C(=O)Nc2ccccc2F)oc2ccccc12,-10.6%
11,C/C=C/C=N/NC(=O)c1ccncc1,-12.6%
12,Cc1ccc(CN2CCC(CNC(=O)c3cnn(-c4ccccc4Cl)c3C3CCN(C(=O)OC(C)(C)C)CC3)CC2)cc1,-13.6%
13,Cc1cccc(N2CCN(C(=O)CCSCc3ccccc3F)CC2)c1C,-6.07%
14,O=C1N(Cc2ccccc2)c2ccc(Cl)cc2C1(O)c1c[nH]c2ccccc12 (configuration not stated),8.47%
15,Cc1c(C(=O)OC(C)C)sc(NC(=O)c2cccnc2)c1C#N,-1.22%
16,COC(=O)c1ccccc1NS(=O)(=O)c1ccc2c(c1)CCCN2C(C)=O,-8.34%
17,S=c1[nH]nc(-c2cccs2)n1/N=C/c1cn(-c2ccccc2)nc1-c1ccc(Cl)cc1,44.2% (active)
18,COc1ccccc1/C=C/C1=NC(=C\N(C)C)/C(=O)O1,-12.1%
19,CCN1CCN(C(=O)c2ccc(CN(c3ccc(C)c(C)c3)S(C)(=O)=O)cc2)CC1,-12.8%
